Consider 67 compounds from PubChem BioAssay AID651610 (Broad Institute, 2012).

Several values for one entry are separate records, joined by “and”; a condition that tells them apart may be missing. Equal entries are not always repeated. Hit rate of the full screen: of about 360,000 compounds, about 3,900 (1.1%) were called active. For the sample, actives were picked, then their nearest neighbours and some compounds at random. Unmarked numbers belong to inactive results.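 The calls were made as follows: active = mean replicate inhibition score of at least 50 and every replicate individually at or above 50; inconclusive = only one of the two criteria met; inactive = mean below 50 and not all replicates reaching 50.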

A short description of this experiment: blockers of JRFL envelope-mediated fusion – HeLa-JRFL effector, CEM21 target cells, luciferase, primary screen (AID 651610).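 Also: 0% = plate neutral controls and 100% = maraviroc near 300 nM.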 Particulars: HeLa-JRFL Env/CEM21 cell fusion, stronger effect = higher value.

For `O=C(O)CCCCCNc1ncnc2ccc(Br)cc12`, the inhibition (commonly the change of the read-out against control, counted positive when it falls) (at 16.7 µM unless noted) was 26.9% [at 12.3 µM].
Still for that read-out and setting: in the case of `Brc1ccc2ncnc(NCc3cccnc3)c2c1` it was 43.2% [at 12.3 µM].
For `C=CCNc1ncnc2ccc(Br)cc12`, the inhibition (at 12.3 µM) was 92.8% (active); the inhibition (at 16.7 µM) was 9.63% and 27.5%.
`CN1CCN(C(=O)C[C@H]2C[C@H]3c4cc(NC(=O)Nc5ccccc5F)ccc4O[C@H]3[C@H](CO)O2)CC1`: where the note is “at 16.7 µM unless noted”, the inhibition is -13.6%.
Consider `COc1ccccc1CNC(=O)C[C@@H]1C[C@@H]2c3cc(NC(=O)C4CCOCC4)ccc3O[C@@H]2[C@@H](CO)O1`, for which, under “at 16.7 µM unless noted”, the inhibition is -2.64%.
For `Cn1c(CN2CCOCC2)nc2cc(NC(=O)c3ccc(Cl)cc3)ccc21`, the inhibition (at 16.7 µM unless noted) is 66.4% [at 12.3 µM] (active).
Regarding `CCOC(=O)N1CCN(Cc2nc3cc(NC(C)=O)ccc3n2C)CC1`, the inhibition (at 16.7 µM unless noted) is 9.8% [at 12.3 µM].
As for `O=C(Nc1ccc(CN2CCOCC2)cc1)c1cc(Cl)ccc1Cl`, the inhibition (at 16.7 µM unless noted) was -16% [at 12.3 µM].
Turning to `CNC[C@@H]1Oc2cc(-c3ccccc3OC)ccc2S(=O)(=O)N([C@@H](C)CO)C[C@H]1C`, the inhibition (at 16.7 µM unless noted) was -40.9%.
In the case of `CCCNC(=O)N(C)C[C@H]1Oc2cc(-c3ccncc3)ccc2S(=O)(=O)N([C@H](C)CO)C[C@H]1C`, the inhibition (at 16.7 µM unless noted) was -10.2%.
On to `CC(=O)c1c(C)[nH]c(C(=O)OCC(=O)NCCC(C)C)c1C`, for which the inhibition (at 16.7 µM unless noted) is 38.2% [at 12.3 µM].
Regarding `CC(=O)c1c(C)[nH]c(C(=O)OCC(=O)Nc2cc(S(=O)(=O)N3CCCCC3)ccc2C)c1C`, the inhibition (at 16.7 µM unless noted) was 0.591% [at 12.3 µM].
Take `CC(=O)c1c(C)[nH]c(C(=O)OCC(=O)Nc2c(C)cccc2C)c1C`: the inhibition (at 16.7 µM unless noted) is 76.4% [at 12.3 µM] (active).
For `CO[C@@H]1CN(C)C(=O)c2cc(NS(=O)(=O)c3ccccc3C)ccc2OC[C@@H](C)N(S(C)(=O)=O)C[C@@H]1C`, the inhibition (at 16.7 µM unless noted) was 23.9%.
Still for that read-out and setting: the result for `C[C@@H]1CN([C@@H](C)CO)C(=O)c2cc(-c3ccccc3F)cnc2O[C@@H]1CN(C)Cc1cccc(F)c1` reads 6.32%.
For `O=C(COC(=O)C1CCCO1)Nc1nc(-c2ccc(F)cc2)cs1` (stereo not drawn), under “at 16.7 µM unless noted”, the inhibition is -32.6% [at 12.3 µM].
As for `Cc1cccc(C)c1NC(=O)CN1CCN(c2ccc(F)cc2)CC1`, the inhibition (at 16.7 µM unless noted) is -17.6% [at 12.3 µM].
For the compound `CC1CCCC(C)N1C(=O)CN1CCN(c2nc(-c3ccc(F)cc3)cs2)CC1` (stereo not drawn), the inhibition (at 16.7 µM unless noted) is 57.8% [at 12.3 µM] (active).
On to `C[C@@H]1CN([C@@H](C)CO)S(=O)(=O)c2ccc(C#Cc3ccccc3F)cc2O[C@H]1CN(C)C(=O)c1ccc2c(c1)OCO2`, for which, under “at 16.7 µM unless noted”, the inhibition was 48.7%.
On the same count and under the same terms, in the case of `CCC(=O)N(C)C[C@@H]1Oc2cc(C#Cc3cccnc3)ccc2S(=O)(=O)N([C@H](C)CO)C[C@@H]1C` it was 19.7%; in that of `COc1ccc(NC(=O)N(C)C[C@H]2Oc3ccc(NC(=O)NC(C)C)cc3CC(=O)N([C@H](C)CO)C[C@H]2C)cc1`, 2.47%.
With `CCOC(=O)C(Cc1ccccc1)NC(=O)CCC(=O)c1ccc(OC)cc1` (stereo not drawn), the inhibition (at 16.7 µM unless noted) is 4.22% [at 12.3 µM].
Still for that read-out and setting: in the case of `COc1ccc(CNc2nccs2)cc1` it was -9.44% [at 12.3 µM]; in that of `CCCCCCCCn1c2c(c(=N)c3c1CCC3)CCCC2`, 64.5% [at 12.3 µM] (active); in that of `Cc1noc(C)c1NC(=O)N(C)C[C@H]1Oc2ccc(NC(=O)Cn3cnnn3)cc2CC(=O)N([C@H](C)CO)C[C@@H]1C`, -12.7%.
For `CCN(C[C@H]1N[C@@](CC)(C(=O)OC)[C@H]2C(=O)N(Cc3ccccc3)C(=O)[C@@H]12)S(=O)(=O)c1ccccc1`, the inhibition (at 16.7 µM unless noted) is 42% [at 12.3 µM].
Same read-out and setting: the result for `CN(Cc1c(F)cccc1Cl)C(=O)COC(=O)Cn1cnc2ccccc2c1=O` reads 63.4% [at 12.3 µM] (active); that for `C[C@H]1CCCCO[C@@H](CN(C)C(=O)Cc2ccccc2)[C@@H](C)CN([C@@H](C)CO)C(=O)c2cc(NC(=O)c3ccccc3)ccc2O1`, -43.3%.
Turning to `Fc1ccc(N2N=C(c3cccs3)CC2c2ccco2)c(F)c1` (stereo not drawn), the inhibition (at 16.7 µM unless noted) is 55.9% [at 12.3 µM] (active).
Regarding `COc1ccc(CNC(=O)C[C@H]2CC[C@H](NC(=O)Nc3ccc4c(c3)OCO4)[C@H](CO)O2)cc1`, the inhibition (at 16.7 µM unless noted) was 15.7%.
Take `CCS(=O)(=O)Nc1ccc2c(c1)C(=O)N(C)[C@H]1CC[C@H](CC(=O)NCc3ccccc3F)O[C@H]1CO2`: the inhibition (at 16.7 µM unless noted) was -0.764%.
With `CC(C)CN(CC(C)C)CC(O)CN(c1ccccc1)S(=O)(=O)c1ccccc1[N+](=O)[O-]` (stereo not drawn), for the setting “at 16.7 µM unless noted”, the inhibition is 65.4% [at 12.3 µM] (active).
As for `CC(C)NC(=O)N(C)C[C@@H]1OCCCC[C@@H](C)Oc2ccc(NC(=O)NC3CCCCC3)cc2C(=O)N([C@@H](C)CO)C[C@@H]1C`, the inhibition (at 16.7 µM unless noted) is -9.6%.
`C[C@@H]1CN([C@H](C)CO)C(=O)c2cc(NC(=O)Nc3ccc4c(c3)OCO4)ccc2O[C@H]1CN(C)C(=O)Nc1ccccc1`: the inhibition (at 16.7 µM unless noted) is 7.58%.
Regarding `C[C@H]1CN([C@@H](C)CO)C(=O)c2cc(C#CC3(O)CCCC3)cnc2O[C@@H]1CN(C)C(=O)Cc1ccccc1`, the inhibition (at 16.7 µM unless noted) was 15.7%.
`COc1ccc2c3c([nH]c2c1)[C@@H](CO)N(C(=O)c1ccccc1)CC31CCN(Cc2cccnc2)CC1`: for the setting “at 16.7 µM unless noted”, the inhibition was -8.66%.
Still for that read-out and setting: the result for `O=C(c1ccc(C(F)(F)F)cc1)N1CCC(=O)N([C@H](COCc2ccccc2)Cc2ccccc2)CC1` reads -5.07% [at 12.3 µM]; that for `COc1ccc(CNCCCNCc2ccc(OC)c(OC)c2)cc1OC`, -12.6% [at 12.3 µM].
`O=C(NC(Nc1nc2ccc([N+](=O)[O-])cc2s1)(C(F)(F)F)C(F)(F)F)c1ccccc1`: where the note is “at 16.7 µM unless noted”, the inhibition is 81.1% [at 12.3 µM] (active).
`CNC(=O)C1CN(C(=O)c2cccc(S(=O)(=O)N3CCc4ccccc43)c2)c2ccccc2O1` (stereo not drawn): the inhibition (at 16.7 µM unless noted) is 60.2% [at 12.3 µM] (active).
On to `CC1CCN(C(=O)c2cccc(S(=O)(=O)N3CCCc4ccccc43)c2)CC1`, for which, where the note is “at 16.7 µM unless noted”, the inhibition is 39.9% [at 12.3 µM].
For `Cn1cccc1Cc1nnc(SCC(=O)NCCc2ccccc2)n1-c1ccc(F)cc1`, where the note is “at 16.7 µM unless noted”, the inhibition was 16% [at 12.3 µM].
For `Cc1ccccc1C1CC(c2cccs2)=NN1S(C)(=O)=O` (stereo not drawn), the inhibition (at 16.7 µM unless noted) is -91.6% [at 12.3 µM].
Same read-out and setting: in the case of `O=C1[C@H]2[C@@H](c3ccc(Cl)cc3)N3C(=O)N(c4cccc(F)c4)C(=O)[C@@]3(Cc3ccccc3)[C@H]2C(=O)N1C1CCCCC1` it was 1.92% [at 12.3 µM].
With `CNC(=O)C[C@@H]1CC[C@H]2[C@@H](COc3ccc(NC(=O)NCc4ccccc4)cc3C(=O)N2C)O1`, the inhibition (at 16.7 µM unless noted) is -0.208%.
`O=C(CNS(=O)(=O)c1cccc(C(F)(F)F)c1)Nc1ccccc1F`: for the setting “at 16.7 µM unless noted”, the inhibition is -11.7% [at 12.3 µM].
Turning to `COC(=O)C1CCN(C(=O)COC(=O)c2cc(S(=O)(=O)N3CCOCC3)ccc2C)CC1`, the inhibition (at 16.7 µM unless noted) is 72.4% [at 12.3 µM] (active).
As for `CCN1C(=O)[C@@H]2[C@@H](c3ccc(-c4cccc(Cl)c4)cc3)N3CCC[C@@]3(C(=O)OC)[C@@H]2C1=O`, the inhibition (at 16.7 µM unless noted) is -3.1% [at 12.3 µM].
On the same count and under the same terms, in the case of `COc1ccccc1-c1c(C#N)c(N)nc2c1CCC2` it was 24% [at 12.3 µM]; in that of `CSCCC(NS(=O)(=O)c1ccc2c(c1)oc(=O)n2C)C(=O)NCc1ccccc1` (stereo not drawn), -4.2% [at 12.3 µM]; in that of `COc1cccc(CNCCc2c[nH]c3ccccc23)c1OCc1ccccc1F`, 79.1% [at 12.3 µM] (active).
Consider `Cc1ccccc1-n1cc(CNC(=O)CC2C(=O)NCCN2C/C=C/c2ccccc2)cn1` (stereo not drawn), for which the inhibition (at 16.7 µM unless noted) is 58% [at 12.3 µM] (active).
Take `CC(C)NC(=O)Nc1ccc2c(c1)CC(=O)N([C@@H](C)CO)C[C@@H](C)[C@@H](CN(C)S(=O)(=O)c1ccccc1)O2`: where the note is “at 16.7 µM unless noted”, the inhibition was 4.16%.
As for `O=C(N[C@@H]1CC[C@H](CCn2cc(-c3ccccn3)nn2)O[C@@H]1CO)c1ccccc1`, for the setting “at 16.7 µM unless noted”, the inhibition is 12.1%.
As to `NC(=O)CSc1nnc(NC(=O)c2ccc(Br)o2)s1`, the inhibition (at 16.7 µM unless noted) was -7.67% [at 12.3 µM].
As for `CO[C@H]1CN(C)C(=O)c2cc(NS(=O)(=O)c3ccccc3)ccc2OC[C@H](C)N(C)C[C@@H]1C`, the inhibition (at 16.7 µM unless noted) was 5.07%.
On to `O=C(C[C@H]1C[C@H]2c3cc(NC(=O)Cc4ccncc4)ccc3O[C@H]2[C@@H](CO)O1)NCc1cccc(F)c1`, for which, where the note is “at 16.7 µM unless noted”, the inhibition was 3.14%.
For the compound `CCC(=O)N[C@H]1C=C[C@@H](CC(=O)NCC2CCCCC2)O[C@H]1CO`, for the setting “at 16.7 µM unless noted”, the inhibition was 4.15%.
As for `Cc1ccccc1-n1cc(CNC(=O)C2CCC(=O)N(C3CC3)C2)cn1` (stereo not drawn), the inhibition (at 16.7 µM unless noted) was 5.76% [at 12.3 µM].
On to `CCOC(=O)[C@@H]1[C@H]2COc3ccc(Br)cc3[C@H]2N2C(=O)N(c3ccc(C)cc3)C(=O)[C@@]12C`, for which, under “at 16.7 µM unless noted”, the inhibition was -52.6% [at 12.3 µM].
`CC1CCN(C(=O)COC(=O)c2cc(S(=O)(=O)N3CCOCC3)ccc2Cl)CC1`: the inhibition (at 16.7 µM unless noted) is 5.19% [at 12.3 µM].
As for `CCOC(=O)C1CCN(C(=O)COC(=O)C2CCN(S(=O)(=O)c3ccc4c(c3)OCCO4)CC2)CC1`, the inhibition (at 16.7 µM unless noted) was 29.3% [at 12.3 µM].
In the case of `CCN1C(=O)[C@@H]2[C@@H](c3ccc(-c4ccc(OC)cc4)c(OC)c3)N3CCC[C@@]3(C(=O)OC)[C@@H]2C1=O`, the inhibition (at 16.7 µM unless noted) was -5% [at 12.3 µM].
Still for that read-out and setting: the result for `CCOC(=O)C1=C(CN2CCc3ccccc32)NC(=O)NC1c1ccc(Cl)cc1` (stereo not drawn) reads 58% [at 12.3 µM] (active).
On the same count and under the same terms, the result for `C[C@@H](NC(=O)C[C@@H]1CC[C@@H](NC(=O)C2CCOCC2)[C@@H](CO)O1)c1ccccc1` reads -27.6%; that for `CO[C@@H]1CN(C)C(=O)c2cc(NC(C)=O)ccc2OC[C@@H](C)N(C(=O)NC2CCCCC2)C[C@H]1C`, 27.6%.
Turning to `Cc1cccc(CS(=O)(=O)c2ncc(Cl)c(C(=O)Nc3ccc(F)cc3)n2)c1`, the inhibition (at 16.7 µM unless noted) is -12.3% [at 12.3 µM].
